# Test results: PubChem BioAssay (NCI)
# About 83,000 compounds went through this panel and 20% of them were active in at least one assay; those are over-represented in the sample as a whole.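 Single-concentration screen, 48 h exposure, 96-well plates. Endpoint: percent growth. Below 10 = active.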 A number with no mark means an inactive call. The source made the active and inactive calls.
# Tested on: SW-620 colon
# Assay: NCI-60 one-dose screen, 48 h (100 = growth as untreated, 0 = no growth, -100 = all killed)
# Details: 10 µM
row,Structure (SMILES),growth
1,CN(C)Cc1cn(-c2ncc(-c3ccc(C(F)(F)F)cc3)c(NC3CCCCCC3)n2)nn1,99.4%
2,O=C(CSSCC(=O)c1ccc(Cl)cc1)c1ccc(Cl)cc1,51.1%
3,COc1ccc2c(c1)/C(=C\c1c[nH]c3ccc(OC)cc13)C(=O)N2,15.1%
4,Cc1cc(N(CCCNc2ccnc3cc(Cl)ccc23)Cc2cccs2)nc(Cl)n1,32.9%
5,COc1ccc(-c2nc3sc(C4CC4)nn3c2/C=C2/C(=O)Nc3ccc(OC)cc32)cc1,77.7%
6,COc1cc(-c2cc(/C=C/C(=O)c3ccc4c(c3)OCO4)[nH]n2)cc(OC)c1OC,47.4%
7,CC[C@H](C)C(=O)O[C@H]1CCC=C2C=C[C@H](C)C(CCC3C[C@@H](O)CC(=O)O3)[C@H]21 (stereo not given in full),71.6%
8,CCOCCOCCOCCOCCOCCOCCOCCOCCOCCO (tested in a mixture with another compound),18.6%

# Tested on: MCF7 breast
# Assay: as above
# Details: 10 µM
row,Structure (SMILES),growth
1,COc1ccc(S(=O)(=O)Nc2c(/C=C\c3cc(OC)c(OC)c(OC)c3)ccc(OC)c2O)cc1,10.9%
2,Cc1cn(C2CCCCO2)c(=O)nc1NO (stereo not given),80.3%
3,N=c1nc(N)ncn1-c1ccccc1,92.4%
4,CCCCCCCNc1nc(C=O)ncc1-c1ccc(C(F)(F)F)cc1,83.5%
5,C/C(N)=C(\C#N)C(=O)c1ccccc1,96.6%
6,CC1CC(=O)OC(C)C1 (stereo not given),91.1%
7,Cc1cc(=O)n2nnc3c4ccccc4ccc3n12,45%
8,COc1ccc(-c2nn(-c3cccc(NC(=O)c4cc(C(F)(F)F)cc(C(F)(F)F)c4)c3)cc2-c2ccncc2)cc1Cl,54.2%
9,Cc1ccc(S(=O)(=O)OCCN(CCOS(=O)(=O)c2ccc(C)cc2)c2c[nH]c(=O)[nH]c2=O)cc1,99.2%
10,O=C(Nc1ccc(Cl)cc1)N1NC(c2ccc(Cl)cc2)C=C1c1ccccc1 (stereo not given),89.6%
11,CCn1cc(C(=O)O)c(=O)c2cnc(N3CCCC3)nc21,103%
12,COc1ccc(C2=Nc3c(C)nn(-c4ccccc4)c3NC(c3ccc(Oc4ccnc5cc(Cl)ccc45)c(OC)c3)C2)cc1 (stereo not given),60.6%
13,Cn1c(N)c(N=Nc2ccc(S(=O)(=O)Nc3nccs3)cc2)c(=O)n(C)c1=O,101%
14,COc1cc(-c2nc(-c3nnc(-c4ccccc4Cl)o3)c3ccccn23)cc(OC)c1OC,81.9%
15,COc1ccc(-c2nc3sc(-c4ccc(OC)cc4)c(-c4ccc(OC)cc4)n3c2/C=C/c2ccc(C(C)C)cc2)cc1,90.4%
16,N#CSCC1CC(O)(c2ccccc2)CC(c2ccc(Cl)cc2)O1 (stereo not given),14.7%

row,Structure (SMILES),growth
1,CS(=O)(=O)Nc1cccc(-c2cc(-c3ccccc3Cl)c(C#N)c(N)n2)c1,22.7%
2,O=C(/C=C/c1cc2ccccc2[nH]c1=O)c1ccc2c(c1)OCO2,80.6%
3,CC(C)(Cl)CCC1=C(Cl)C(=O)c2ccccc2C1=O,-0.254% (active)
4,O=C1C(c2ccccc2)C2C=CC(C2)N1O (stereo not given),104%
5,CC(C)(C)NC/C(=C\c1ccccc1)C(=O)c1ccccc1,7.56% (active)
6,NC(=O)c1ccc(-c2cccc3c(=O)nc(N4CCOCC4)oc23)cc1,90.3%
7,COC(=O)C1(C)Cc2cc(OC(C)=O)c(OC(C)=O)cc2N1 (stereo not given),51.7%
8,CC(=O)c1nc2ccccc2n1CCN1CCN(C)CC1,17.8%
9,Nc1nccc(Nc2ccccc2)n1,107%
10,COc1cc(C2CC(c3ccc(Nc4ccnc5cc(Cl)ccc45)cc3)=NN2c2ccc(Cl)cc2)cc(OC)c1OC (stereo not given),29.4%
11,COc1cc(-c2cc(-c3cc4c([nH]c5ccccc54)c(-c4cc(OC)c(OC)c(OC)c4)n3)cc(-c3ccccc3)n2)cc(OC)c1OC,44%
12,COc1ccc(-c2nsc3c2NC(=O)CC3c2ccc(F)cc2)cc1 (stereo not given),22%
13,ClC(Cl)(Cl)c1nc2nccnc2[nH]1,94.1%
14,COc1ccc(-c2cc(/C=C3\C(=O)Nc4ccc(Cl)cc43)[nH]n2)cc1OC,63.1%
15,CCOC(=O)C1CCc2c(ccc3ccccc23)N1CCC#N (stereo not given),85.9%
16,CN(C)Cc1cn(-c2ncc(-c3ccc(C(F)(F)F)cc3)c(NC3CCCCCC3)n2)nn1,70.3%
